High-throughput results from PubChem.
The sample as a whole holds a higher share of hits than the screen did.
Pf apPOL inh = Pf-apPOL DNA polymerase inhibition; Recombinant Pf-apPOL, molecular beacon fluorescence, 1.5 h; inhibition, % at 10 µM; hit rate 0.25% among 210,000; AID 1794808
mHTT-CaM PPI inh = disrupts binding of mutant huntingtin to calmodulin | P42858 | AlphaScreen His-mHTT/GST-CaM binding, luminescence | inhibition, % at 15 µM | hit rate 3.6% among 190,000 | AID 1671202;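 further: 0% = both proteins with DMSO and 100% = one protein alone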
Numbers without * were called inactive; . = no result shown; ! = a repeat was not active. No stated cut-off is given here; in the data, active means inhibition above about 50%; inactive means the rest.

SMILES | Pf apPOL inh | mHTT-CaM PPI inh
O=C1Nc2ccc(Br)cc2/C1=C/c1ccc([N+](=O)[O-])o1 | -7 | 71*
COc1cc(OC)c(OC)cc1CN1CCc2nc(N3CCC(C)CC3)ncc2C1 | -6 | 10
O=C(CN1C(=O)CSCC1=O)Nc1ccc([N+](=O)[O-])cc1 | 4 | -2
CC(O)(CNC(=O)c1ccc(F)cc1F)c1ccc2c(c1)OCO2 (centres undefined) | -4 | -9
COc1ccccc1Nc1ncc2c(n1)CCN(Cc1ccc(F)cc1)C2 | 36 | -8
COc1cccc(C2=NC(c3ccc(F)cc3)NC(c3ccc(OC)cc3O)C2)c1 (centres undefined) | -5 | 53*
O=C(CCCN1C(=O)c2cccnc2C1=O)N1CCN(c2cccc(Cl)c2)CC1 | -24 | 22
CC1=C/C(=C\c2ccc(-c3ccccc3[N+](=O)[O-])o2)C(=O)O1 | 0 | 51*
Cc1cccc(N2COc3ccc(Cl)cc3C2)c1C | 0 | 96*
CCNC(=O)c1cc2sc(C)cc2n1CC | -6 | -2
O=c1[nH]c2ccc(Cl)cc2c(-c2ccccc2)c1CN1CCCCC1 | 0 | 100*
Cc1nc2c(C(=O)NCCC(C)C)cnn2c(C)c1Cc1cccc(Cl)c1 | -10 | -19
COc1ccc(-c2noc(C3CCCN3C(=O)Nc3ccc4c(c3)OCO4)n2)cc1 (centres undefined) | -2 | 24
O=[N+]([O-])c1cc(O)c2ncccc2c1 | -186 | 100*
COc1ccc(C(NC(=O)c2ccccc2)NC(=O)c2ccccc2)c(OC)c1 | 1 | 17
COc1ccc(Nc2nc(-c3ccc(C)c(C)c3)cs2)cc1 | 4 | 31
O=C(Nc1ccc(O)c2c(=O)cc(-c3ccccc3Cl)oc12)c1ccc(Br)cc1 | -4 | 21
Cc1ccc(OCC(O)Cn2cnc3ccccc32)cc1 (centres undefined) | 9 | 6
CC(=O)c1ccc(N=Cc2nc(-c3ccc([N+](=O)[O-])cc3)oc2O)cc1 | -4 | -2
Cc1cc(NC(=O)Cn2nc(-c3ccc4c(c3)OCO4)ccc2=O)on1 | 2 | -8
Cc1c(C)c(C)c(CON=C(c2ccccc2)c2ccc(Cl)cc2)c(C)c1C | -10 | .
Nc1c(C(=O)Nc2nccs2)sc2nc3c(cc12)CCCCC3 | 6 | 64*
COc1cccc(CNc2ccc3c(c2)ncn3C2CCCCC2)c1OC | 0 | 41
COc1ccc(C2=N/C(=C\c3ccccc3)C(=O)O2)cc1OC | 2 | -2
COc1ccc(-c2csc(Nc3cccnc3)n2)cc1 | 11 | .
SMILES | Pf apPOL inh | mHTT-CaM PPI inh
Nc1c(Oc2ccccc2)c(Oc2ccccc2)c(N)c2c1C(=O)c1ccccc1C2=O | -3 | 97*
COc1ccccc1/C=C1/SC(=Nc2ccccc2Cl)NC1=O | -2 | 20
N#CC1=C(N)Oc2c(C=Nc3ccccc3)ccc(O)c2C1c1cccc([N+](=O)[O-])c1 (centres undefined) | -4 | 100*
O=[N+]([O-])c1cc(C(F)(F)F)cc([N+](=O)[O-])c1NCCCn1ccnc1 | -4 | .
Cn1nc(C(=O)N2CCc3nc4cc(-c5ccccc5)[nH]n4c(=O)c3C2)c2ccccc21 | 19 | 50
Cc1c(Cl)cccc1-c1ccc(C(=O)Nc2ccccn2)o1 | -16 | -4
N#Cc1c(Cl)ncc2c1Nc1ccccc1C2Sc1ccccc1 (centres undefined) | 3 | 4
Fc1cccc(NCc2ccc3c(c2)OCO3)c1 | -8 | -12
O=[N+]([O-])c1cccc(CSc2ccc3nnc(-c4ccccn4)n3n2)c1 | 9 | 98*
Cc1ccc(CNC(=O)C2CCN(c3cnn(Cc4ccccc4)c(=O)c3)CC2)cc1 | -9 | 4
O=C(Cc1ccccc1)Nc1ccc(Nc2ccccc2)cc1 | -4 | 62*
CC(C)CCNC(=O)CN1C(=O)/C(=C/c2cccc(Cl)c2)Sc2ccccc21 | -21 | -11
COc1ccc(OC)c(NC(=O)c2cnn3cccnc23)c1 | -3 | 7
O=C(Cc1cc(-c2ccco2)on1)Nc1ccc(F)c(F)c1F | 36 | 11
O=C(Nc1nc(-c2ccccc2)c(-c2ccccc2)o1)c1cccs1 | 2 | 62*
COc1ccccc1C1CC(c2ccc(F)cc2)Nc2nc(N)nn21 (centres undefined) | -3 | 62*
Cc1cccc(CNC(=O)c2ccc3c(c2)n(C)c(=O)c2ccnn23)c1 | 6 | 58*
Cc1ccc(NC(=O)CN2C(=O)NC3(CCCCC3)C2=O)cc1 | -5 | 0
CCC(C)Nc1nc(-c2cc(OC)c(OC)c(OC)c2)nc2ccccc12 (centres undefined) | 51* | -4
Cc1ccccc1N(CC(=O)N1CCN(C)CC1)S(C)(=O)=O | -16 | -4
CN1CCC2(CC1)N=C(c1cc(Cl)ccc1O)CC(c1ccccc1O)N2 (centres undefined) | -3 | 45
COc1ccc(C(=O)N2CCC3(CC2)NC(=O)c2ccc(F)cc2N3C)cc1 | -2 | 4
OC(C#CC(O)(c1ccccc1)c1ccccc1)c1ccccc1F (centres undefined) | 88* | -5
O=C(Nc1nnc(SCc2cccc(C(F)(F)F)c2)s1)c1ccccc1Cl | 0 | 10
CCOc1cccc(N2C(=O)CC(N3CCN(c4ccc(F)cc4)CC3)C2=O)c1 (centres undefined) | -1 | -2
SMILES | Pf apPOL inh | mHTT-CaM PPI inh
COc1ccc(C2C3=C(CC(C)(C)CC3=O)Nc3ncnn32)c(OC)c1 (centres undefined) | 1 | -2
O=C(CN(c1cccc(C(F)(F)F)c1)S(=O)(=O)c1ccccc1)Nc1cccc(Cl)c1 | 22 | 86*
COCc1cc(=O)n2[nH]c(Cc3ccccc3)c(-c3ccc(OC)cc3)c2n1 | 3 | 8
Cc1ccc(Cc2c(C)nc3c(C(=O)NCCC(C)C)c[nH]n3c2=O)cc1 | -8 | 14
O=C(Nc1cc(Br)cc2cccnc12)c1ccccc1Br | -5 | -4
CC(C)C1C(=O)N(Cc2cn(CC3CCCCC3)nn2)CCS(=O)(=O)N1Cc1ccc(-c2cccc(CO)c2)cc1 (centres undefined) | -9 | 55*
Cc1ccc(N(C(=O)c2ccc(C(C)(C)C)cc2)C2C=CS(=O)(=O)C2)cc1 (centres undefined) | 80* | 20
COc1cc(C(=O)N2CCc3ccccc3C2)c([N+](=O)[O-])cc1OC | 2 | 6
O=C(NCc1ccco1)C1CCN(c2nnc3ccc(C(F)(F)F)cn23)CC1 | 0 | 2
COc1ccccc1CNS(=O)(=O)c1ccc(F)c(C(=O)Nc2cccc(Cl)c2)c1 | -6 | 15
Cc1cc(Cl)ccc1OCC(=O)Nc1ccc2oc(-c3ccncc3)nc2c1 | 3 | -1
c1csc(C2=NN3C(C2)c2ccccc2OC32CCCC2)c1 (centres undefined) | -1 | 56*
COc1ccc(-c2ccc(CN3C(CC(C)C)C(=O)N(Cc4cn(Cc5ccco5)nn4)CCS3(=O)=O)cc2)cc1OC (centres undefined) | -2 | 30
O=C(c1cc2cc(Cl)cc(Cl)c2oc1=O)N1CCCc2ccccc21 | -7 | 1
CNc1ccc(Cl)c2c1C(=O)c1ccccc1C2=O | 33 | 77*
CCCNc1cc(N2CCCC(CCC(=O)NCCc3ccccn3)C2)ncn1 (centres undefined) | -5 | 7
O=C(CN1C(=O)C(c2ccccc2)=NC12CCCCCC2)Nc1cccc(F)c1 | -9 | 52*
CC(C)C[C@@H](COCc1cccc(Cl)c1)N1CCN(C(=O)c2cccc(C(F)(F)F)c2)CCC1=O | -3 | 87*!
CN1CCCN(Cc2ccc(Br)cc2)CC1 | 75* | 0
Cc1nnc(N2C(=O)C(O)=C(C(=O)c3ccco3)C2c2ccc(Br)cc2)s1 (centres undefined) | -7 | 22
